PubChem BioAssay (NCATS)
Results filed as inconclusive are left out. Calls of active or inactive are those of the source. Calls come from the whole dose curve; as a rule, active = well fitted inhibition curve with a large enough effect; inconclusive = small, poorly fitted or top-dose-only effect; inactive = flat fitted curve, though single readings scatter.

How the values were obtained:
[1] = qHTS profiling for inhibitors of Plasmodium falciparum proliferation (AID 504749); note: nearly all actives have a fitted effect of over 60% in size;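 for activity, negative = inhibition: 0% = DMSO vehicle and full inhibition = artemisinin control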; conditions: P. falciparum in erythrocytes, SYBR Green DNA, 72 h, at 28.7 µM (top of the series)
How it was run: (§1)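 Three-day growth assay of blood-stage parasites in erythrocytes (0.3% parasitemia, 2.5% hematocrit) at 37 C, 5% CO2, quantified by SYBR Green DNA staining after overnight detergent lysis.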

3D7 = test: as above; conditions: P. falciparum in erythrocytes, SYBR Green DNA, 72 h; series mostly up to 28.7 µM
How it was run: as §1

7G8 = test: as above; conditions: P. falciparum in erythrocytes, SYBR Green DNA, 72 h; series mostly up to 28.7 µM
How it was run: as §1

AA1029 = test: as above; conditions: P. falciparum in erythrocytes, SYBR Green DNA, 72 h; series mostly up to 28.7 µM
How it was run: as §1

AS120 = test: as above; conditions: P. falciparum in erythrocytes, SYBR Green DNA, 72 h; series mostly up to 28.7 µM
How it was run: as §1

ATS189 = test: as above; conditions: P. falciparum in erythrocytes, SYBR Green DNA, 72 h; series mostly up to 28.7 µM
How it was run: as §1

ATS95 = test: as above; conditions: P. falciparum in erythrocytes, SYBR Green DNA, 72 h; series mostly up to 28.7 µM
How it was run: as §1

C2A = test: as above; conditions: P. falciparum in erythrocytes, SYBR Green DNA, 72 h; series mostly up to 28.7 µM
How it was run: as §1

CP185 = test: as above; conditions: P. falciparum in erythrocytes, SYBR Green DNA, 72 h; series mostly up to 28.7 µM
How it was run: as §1

CP191 = test: as above; conditions: P. falciparum in erythrocytes, SYBR Green DNA, 72 h; series mostly up to 28.7 µM
How it was run: as §1

CP192 = test: as above; conditions: P. falciparum in erythrocytes, SYBR Green DNA, 72 h; series mostly up to 28.7 µM
How it was run: as §1

CP194 = test: as above; conditions: P. falciparum in erythrocytes, SYBR Green DNA, 72 h; series mostly up to 28.7 µM
How it was run: as §1
Potency is the fitted concentration of half-maximal effect.

O=C(O)COc1ccc(CCNS(=O)(=O)c2ccccc2)s1
inactive: activity, negative = inhibition ([1]; parasite line A) 12.4% | activity, negative = inhibition ([1]; parasite line B) -10.1% | Potency (3D7) | Potency (7G8) | Potency (AA1029) | Potency (AS120) | Potency (ATS189) | Potency (ATS95) | Potency (C2A) | Potency (CP185) | Potency (CP191) | Potency (CP192) | Potency (CP194)

O=S(=O)(O)CCCS(=O)(=O)O
inactive: activity, negative = inhibition ([1]; parasite line A) -6.14% | activity, negative = inhibition ([1]; parasite line B) 2.06% | Potency (3D7) | Potency (7G8) | Potency (AA1029) | Potency (AS120) | Potency (ATS189) | Potency (ATS95) | Potency (C2A) | Potency (CP185) | Potency (CP191) | Potency (CP192) | Potency (CP194)

CCN(CC)CCOc1ccccc1OC
inactive: activity, negative = inhibition ([1]; parasite line A) -4.79% | activity, negative = inhibition ([1]; parasite line B) -3.67% | Potency (3D7) | Potency (7G8) | Potency (AA1029) | Potency (AS120) | Potency (ATS189) | Potency (ATS95) | Potency (C2A) | Potency (CP185) | Potency (CP191) | Potency (CP192) | Potency (CP194)

COc1ccc(C(=O)CCC(=O)O)c2ccccc12
inactive: activity, negative = inhibition ([1]; parasite line A) 16.4% | activity, negative = inhibition ([1]; parasite line B) 8.35% | Potency (3D7) | Potency (7G8) | Potency (AA1029) | Potency (AS120) | Potency (ATS189) | Potency (ATS95) | Potency (C2A) | Potency (CP185) | Potency (CP191) | Potency (CP192) | Potency (CP194)

CC(=O)Oc1cccc(C(=O)O)c1OC(C)=O
inactive: activity, negative = inhibition ([1]; parasite line A) 7.04% | activity, negative = inhibition ([1]; parasite line B) 3.67% | Potency (3D7) | Potency (7G8) | Potency (AA1029) | Potency (AS120) | Potency (ATS189) | Potency (ATS95) | Potency (C2A) | Potency (CP185) | Potency (CP191) | Potency (CP192) | Potency (CP194)

CCOc1ccc(S(=O)(=O)O)c2cccnc12
inactive: activity, negative = inhibition ([1]; parasite line A) 8.12% | activity, negative = inhibition ([1]; parasite line B) 6.17% | Potency (3D7) | Potency (7G8) | Potency (AA1029) | Potency (AS120) | Potency (ATS189) | Potency (ATS95) | Potency (C2A) | Potency (CP185) | Potency (CP191) | Potency (CP192) | Potency (CP194)

O=C(O)CCCC/C=C(\c1ccccc1)c1cccnc1
inactive: activity, negative = inhibition ([1]; parasite line A) 3.33% | activity, negative = inhibition ([1]; parasite line B) 8.41% | Potency (3D7) | Potency (7G8) | Potency (AA1029) | Potency (AS120) | Potency (ATS189) | Potency (ATS95) | Potency (C2A) | Potency (CP185) | Potency (CP191) | Potency (CP192) | Potency (CP194)

C[C@H](CCCC(C)(C)O)[C@H]1CC[C@H]2[C@@H]3CC=C4C[C@@H](O)CC[C@]4(C)[C@H]3CC[C@]12C
inactive: activity, negative = inhibition ([1]; parasite line A) 13.3% | activity, negative = inhibition ([1]; parasite line B) 17.1% | Potency (3D7) | Potency (AA1029) | Potency (AS120) | Potency (ATS189) | Potency (ATS95) | Potency (C2A) | Potency (CP185) | Potency (CP191) | Potency (CP192) | Potency (CP194)
active: Potency (7G8) 11.2 µM

OCCCNc1ccccc1
inactive: activity, negative = inhibition ([1]; parasite line A) 8.17% | activity, negative = inhibition ([1]; parasite line B) 6.74% | Potency (3D7) | Potency (7G8) | Potency (AA1029) | Potency (AS120) | Potency (ATS189) | Potency (ATS95) | Potency (C2A) | Potency (CP185) | Potency (CP191) | Potency (CP192) | Potency (CP194)

O=S(=O)(O)CC(S)CS (centres undefined)
inactive: activity, negative = inhibition ([1]; parasite line A) 14.3% | activity, negative = inhibition ([1]; parasite line B) -2.53% | Potency (3D7) | Potency (7G8) | Potency (AA1029) | Potency (AS120) | Potency (ATS189) | Potency (ATS95) | Potency (C2A) | Potency (CP185) | Potency (CP191) | Potency (CP192) | Potency (CP194)

CO/N=C(\C(=O)N[C@@H]1C(=O)N2C(C(=O)[O-])=C(C[n+]3cccc4c3CCC4)CS[C@H]12)c1csc(N)n1
inactive: activity, negative = inhibition ([1]; parasite line A) 12.2% | activity, negative = inhibition ([1]; parasite line B) 2.56% | Potency (3D7) | Potency (7G8) | Potency (AA1029) | Potency (AS120) | Potency (ATS189) | Potency (ATS95) | Potency (C2A) | Potency (CP185) | Potency (CP191) | Potency (CP192) | Potency (CP194)

O[C@@H]([C@H](O)[C@H](O)CBr)[C@H](O)CBr
inactive: activity, negative = inhibition ([1]; parasite line A) -11.7% | activity, negative = inhibition ([1]; parasite line B) 1.51% | Potency (3D7) | Potency (7G8) | Potency (AA1029) | Potency (AS120) | Potency (ATS189) | Potency (ATS95) | Potency (C2A) | Potency (CP185) | Potency (CP191) | Potency (CP192) | Potency (CP194)

CCC(O)c1ccccc1 (centres undefined)
inactive: activity, negative = inhibition ([1]; parasite line A) 5.27% | activity, negative = inhibition ([1]; parasite line B) 8.76% | Potency (3D7) | Potency (7G8) | Potency (AA1029) | Potency (AS120) | Potency (ATS189) | Potency (ATS95) | Potency (C2A) | Potency (CP185) | Potency (CP191) | Potency (CP192) | Potency (CP194)

CCOC(=O)[C@@H](N)CS
inactive: activity, negative = inhibition ([1]; parasite line A) -7.81% | activity, negative = inhibition ([1]; parasite line B) 16.4% | Potency (3D7) | Potency (7G8) | Potency (AA1029) | Potency (AS120) | Potency (ATS189) | Potency (ATS95) | Potency (C2A) | Potency (CP185) | Potency (CP191) | Potency (CP192) | Potency (CP194)

CC(CNC(=O)c1cccnc1)NC(=O)c1cccnc1 (centres undefined)
inactive: activity, negative = inhibition ([1]; parasite line A) 8.56% | activity, negative = inhibition ([1]; parasite line B) 11.1% | Potency (3D7) | Potency (7G8) | Potency (AA1029) | Potency (AS120) | Potency (ATS189) | Potency (ATS95) | Potency (C2A) | Potency (CP185) | Potency (CP191) | Potency (CP192) | Potency (CP194)

CCCC(=O)O
inactive: activity, negative = inhibition ([1]; parasite line A) 7.39% | activity, negative = inhibition ([1]; parasite line B) 16.4% | Potency (3D7) | Potency (7G8) | Potency (AA1029) | Potency (AS120) | Potency (ATS189) | Potency (ATS95) | Potency (C2A) | Potency (CP185) | Potency (CP191) | Potency (CP192) | Potency (CP194)

CCCc1ccc(C(=O)O)cc1
inactive: activity, negative = inhibition ([1]; parasite line A) -2.85% | activity, negative = inhibition ([1]; parasite line B) -4.82% | Potency (3D7) | Potency (7G8) | Potency (AA1029) | Potency (AS120) | Potency (ATS189) | Potency (ATS95) | Potency (C2A) | Potency (CP185) | Potency (CP191) | Potency (CP192) | Potency (CP194)

CCCCC
inactive: activity, negative = inhibition ([1]; parasite line A) 7.05% | activity, negative = inhibition ([1]; parasite line B) 20.9% | Potency (3D7) | Potency (7G8) | Potency (AA1029) | Potency (AS120) | Potency (ATS189) | Potency (ATS95) | Potency (C2A) | Potency (CP185) | Potency (CP191) | Potency (CP192) | Potency (CP194)
